# An excerpt weighted towards active compounds, which were near 3.2% of everything screened.
# Dyrk1A ADPGlo – rat Dyrk1A kinase inhibitors, primary screen, biochemical, single point, plate reader; ADP-Glo luminescence, NFATc1 peptide; 310,000 tested, 0.43% active; AID 504441, 2011; inhibition, % at 12.5 µM; Dual specificity tyrosine-phosphorylation-regulated kinase 1A (Rattus norvegicus), Q63470; in the data active = inhibition above about 50%;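 note: plate controls were vehicle with enzyme for no effect and no enzyme for full effect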
# CDK5 inh – inhibitors of human CDK5/p35 kinase, primary screen, biochemical, single concentration; Cyclin-dependent kinase 5 (Homo sapiens) + Cyclin-dependent kinase 5 activator 1 (Homo …; Recombinant CDK5/p35, ADP-Glo luminescence, 60 min; inhibition, % at 10 µM; 330,000 tested, 0.01% active; AID 488839, 2010;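 active = highest replicate inhibition of at least 50% and at least 75% of replicates reaching 50%; inconclusive = only one of the two criteria met; inactive = both criteria failed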;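 note: plate controls were DMSO neutral control for no effect and GW8510 at 10 µM for full effect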
# Target sequence (Q00535 whole entry, looked up): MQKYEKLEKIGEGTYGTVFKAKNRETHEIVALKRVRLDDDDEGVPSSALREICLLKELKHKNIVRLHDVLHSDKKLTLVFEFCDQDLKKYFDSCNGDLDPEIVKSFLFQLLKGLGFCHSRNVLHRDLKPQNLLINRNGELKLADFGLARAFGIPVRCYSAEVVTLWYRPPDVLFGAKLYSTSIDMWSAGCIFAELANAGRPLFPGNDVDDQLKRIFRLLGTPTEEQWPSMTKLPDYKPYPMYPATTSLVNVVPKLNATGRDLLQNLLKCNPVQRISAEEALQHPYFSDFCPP
# Target sequence (Q15078 whole entry, looked up): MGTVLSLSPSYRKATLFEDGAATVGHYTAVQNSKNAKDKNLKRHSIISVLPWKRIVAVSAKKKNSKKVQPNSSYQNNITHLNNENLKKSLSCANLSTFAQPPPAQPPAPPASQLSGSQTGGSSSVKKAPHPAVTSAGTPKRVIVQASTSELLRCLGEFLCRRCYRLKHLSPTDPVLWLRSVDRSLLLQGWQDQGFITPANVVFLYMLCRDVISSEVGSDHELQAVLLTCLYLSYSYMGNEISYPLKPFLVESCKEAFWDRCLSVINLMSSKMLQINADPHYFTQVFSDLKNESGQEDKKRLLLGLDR
# SMARCA2 activ – SMARCA2 (BRM) function activators, primary screen, cell-based, luminescence, high throughput | MG213 cells, MMTV-luciferase reporter, dexamethasone, overnight | activation, % at 9.1 µM | 370,000 tested, 1% active | AID 652017, 2013; in the data active = activation above about 7.8%;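 note: 0% = vehicle wells and 100% = reference activator wells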
# dFosB activator – activators of delta FosB homodimer, primary screen, biochemical, fluorescence polarization, TAMRA-CDK5 oligo, single point; purified delta FosB; percent of positive-control signal above neutral wells; activation, % at 25 µM; 340,000 tested, 0.99% active; AID 493131, 2011;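 active = mean activation above about 17%, with every replicate also reaching it, limit read from the data, passing the limit was not always enough; inconclusive = only one of the two conditions met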
# Rtt109 Vps75 – inhibitors of C. albicans Rtt109/Vps75 HAT, primary screen, biochemical, ThioGlo CoA-SH fluorescence, plate reader | Histone acetyltransferase RTT109 (Candida albicans (strain SC5314 / ATCC MYA-2876)), … | purified Rtt109/Vps75, 4 h | inhibition, % at 34.9 µM | 330,000 tested, 0.16% active;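 active = inhibition of at least 50% in every replicate; inconclusive = best replicate reaches 50% inhibition but some replicates fall short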
# esBAF inh – Bmi1 luciferase reporter increase in mESCs, primary screen, esBAF inhibitor project, mouse ES cells, Bmi1 luciferase knock-in, single point. 24 h; 100% = twice the neutral-well signal. reporter increase, % at 12.5 µM. 350,000 tested, 2% active; in the data active = activation above about 40%; inconclusive = no clear call, values can overlap the other calls;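 note: 0% = median of the plate's neutral control wells and 100% = double that signal; a rise in the Bmi1 reporter signal indicates esBAF inhibition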
# SMARCA2 conf – SMARCA2 (BRM) function activators, confirmation, cell-based, luminescence, triplicate; shares compounds with SMARCA2 activ; MG213 cells, MMTV-luciferase with dexamethasone, overnight; MG213 cells expressing E1A, Rb sequestered; DMSO wells 0%, reference activator 100%; activation, % at 9.1 µM; 3,500 tested, 30% active; AID 652260, 2013;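 active = activation above its plate's cutoff, the mean activation of tested wells plus 3 SD, cut at about 7.9% in these data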
# GAL4-VP16 Luc – GAL4-VP16 luciferase reporter activation, counter-screen for SMARCA2 (BRM) activator project, cell-based, pG5luc, luminescence, high throughput; shares compounds with SMARCA2 activ; HEK293 GAL4-VP16 pG5luc reporter; scaled: DMSO wells 0%, SAHA wells 100%; activation, % at 9.1 µM; 3,500 tested, 41% active; AID 686939, 2013;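 active = activation above the solvent-only control well mean plus 3 SD, averaged across control plates, cut at about 5.2% in these data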
# * hit, by the source's call; u = inconclusive; x = not tested or not shown.
SMILES,Dyrk1A ADPGlo,CDK5 inh,SMARCA2 activ,dFosB activator,Rtt109 Vps75,esBAF inh,SMARCA2 conf,GAL4-VP16 Luc
COc1ccc(/C=C/C(=O)c2ccc3c(c2)OCO3)c(OC)c1,5,2,11*,-7,-8,x,8.8*,8.0*
Clc1ccc(-c2nnc(-c3ccccc3)o2)cn1,-2,1,8.6*,-4,1,34,4,4
COc1cccc(N2CCN(c3nc(C)c(C)c(=O)[nH]3)CC2)c1,1,0,-3,-10,-1,-10,x,x
C[C@@H]1CCCCO[C@H](CN(C)C(=O)Nc2ccc3c(c2)OCO3)[C@H](C)CN([C@H](C)CO)C(=O)c2cc(NC(=O)c3ccccc3)ccc2O1,x,x,x,x,x,6,x,x
O=[N+]([O-])c1cccnc1NCCc1c[nH]c2ccccc12,7,0,8.8*,0,-3,u,13*,8.4*
CCCC(=O)Nc1ccc2c(c1)C(=O)N(C)[C@H]1CC[C@@H](CC(=O)NCc3ccccc3F)O[C@H]1CO2,x,x,x,x,x,3,x,x
COC(=O)c1cccc(NC(=O)Cn2cnc3ccccc3c2=O)c1,0,0,13*,-9,4,10,-5,-3
CCN1C(=O)/C(=C2/C(=O)N3c4c(cc(OC(C)=O)cc42)C(C)=CC3(C)C)SC1=S,-1,1,10*,6,4,x,1,0
CCCC(=Nc1ccc(N)cc1)C1=C(O)C(C(=O)OC)C(C)(C)CC1=O (configuration not stated),6,1,8.2*,-13,-25,19,-3,3
COc1cccc(C(=O)Nc2ccc(NC(=O)c3ccco3)nc2)c1,18,2,9.7*,-8,0,59*,12*,12*
COc1ccc(S(=O)(=O)Nc2ccc3c(c2)CC(=O)N([C@H](C)CO)C[C@@H](C)[C@@H](CN(C)Cc2ccc(C(=O)O)cc2)O3)cc1,x,x,x,x,x,-6,x,x
Oc1ccc(NC(=S)N=Nc2c(O)[nH]c3ccccc23)cc1,24,0,9.7*,-2,26,65*,4,15*
O=S1(=O)C[C@H](N2CCN(CCO)CC2)[C@@H](COCc2ccccc2)N1,x,x,8.1*,x,x,-2,-4,3
C[C@@H]1CCCCO[C@@H](CN(C)C(=O)Nc2ccc(C(F)(F)F)cc2)[C@H](C)CN([C@@H](C)CO)C(=O)c2cc(NC(=O)Nc3ccc(F)cc3)ccc2O1,x,x,x,x,x,2,x,x
CC(C)CS(=O)(=O)C1=NN2C(=N)/C(=C\c3ccc(OC(=O)c4ccco4)cc3)C(=O)N=C2S1,-3,-2,-1,-14,-1,-1,x,x
C[C@H](CO)N1C[C@H](C)[C@H](CN(C)C(=O)C2CC2)Oc2ncc(-c3ccc(C(=O)N(C)C)cc3)cc2C1=O,x,x,x,x,x,1,x,x
Cc1cc(C)c2nc(N(CCCN(C)C)C(=O)C3=COCCO3)sc2c1,3,0,-3,-1,16,-3,x,x
O=C(NC(=S)Nc1cccnc1Cl)c1ccc(Cl)cc1,12,1,9.9*,15,7,u,3,8.9*
CCOc1ccccc1C1N=C(c2ccc(OC)cc2)CC(c2ccccc2O)N1 (configuration not stated),-2,0,3,9,18,x,x,x
COC(=O)c1c(C)[nH]c(C(=O)/C=C/c2ccccc2F)c1C,-1,-1,15*,-5,3,-16,9.1*,9.7*
CC=Cc1ccc2n(c1=O)C[C@@H]1[C@@H](CO)[C@H](C(=O)N(C)C)[C@H]2N1CC1CCOCC1 (mixture of isomers),x,x,x,x,x,-6,x,x
O=C(Nc1ccc(Cl)c(-c2nc3ccccc3[nH]2)c1)c1ccc2c(c1)OCO2,2,-2,2,-12,-2,x,x,x
CCN(CC)S(=O)(=O)c1ccc(Cl)c(NC(=O)c2ccccc2C)c1,-2,0,1,-14,-3,-10,x,x
O=C(Nc1ccc(OC(F)F)c(Cl)c1)c1ccccn1,-5,6,12*,-4,-9,x,11*,19*
O=S(=O)(NCC[C@@H]1CC[C@H](NS(=O)(=O)c2ccccc2Cl)[C@H](CO)O1)c1ccc(Cl)cc1,x,x,x,x,x,4,x,x
SMILES,Dyrk1A ADPGlo,CDK5 inh,SMARCA2 activ,dFosB activator,Rtt109 Vps75,esBAF inh,SMARCA2 conf,GAL4-VP16 Luc
Cc1ccc(NC(=O)c2ccccc2Cl)c(Cl)c1,-1,0,13*,5,-4,39,11*,5.5*
COc1cc(CNc2ccc3[nH]c(=O)[nH]c3c2)ccc1OCc1ccc(F)cc1,-2,2,-4,6,-5,26,x,x
CC(=O)N(C)C[C@H]1Oc2ncc(-c3ccc(C#N)cc3)cc2C(=O)N([C@H](C)CO)C[C@@H]1C,x,x,x,x,x,-1,x,x
O=C(C[C@H]1C[C@@H]2c3cc(NC(=O)Cc4ccncc4)ccc3O[C@@H]2[C@H](CO)O1)NCc1cccnc1,x,x,x,x,x,-9,x,x
COc1ccccc1S(=O)(=O)N[C@H]1CC[C@H](CCNC(=O)C2CCCC2)O[C@H]1CO,x,x,x,x,x,0,x,x
Cc1cc(Br)ccc1OCC(=O)NNC(=O)Cc1ccccc1,-55,2,8.9*,-5,-7,-9,-1,1
O=c1c2ccccc2sc2c(CO)ccc(NCCN3CCCCC3)c12,-3,0,8.6*,1,2,x,29*,-1
COc1c(C)cccc1C(=O)Nc1ccc(N2CCOCC2)c(Cl)c1,1,3,8.5*,-8,21,59*,3,14*
CCC(=O)N1C(Cc2ccccc2)COC1(C)C (configuration not stated),1,1,8.9*,0,-5,x,-3,1
C=CCNc1nc(NCC)nc(N2CCOCC2)n1,6,0,3,-3,-10,2,x,x
CCc1c(O)nc(SCC(=O)NC(C)(C)C)n(-c2ccccc2)c1=O,15,0,8.1*,2,2,-1,-3,2
COc1ccc(C(=O)C=Cc2ccc3c(c2)OCO3)cc1OC,x,x,10*,x,x,x,12*,0
CC(=O)c1cn(CC(=O)NCc2ccc3c(c2)OCO3)c2ccccc12,-6,-2,-4,15,-3,-10,x,x

# Screens as filed in PubChem.
